IDE exosite inh – displaces the probe from the exo-site of human IDE | 17,000 compounds, 6.3% hits | purified IDE, FL-6b probe fluorescence polarization; stronger effect = lower value | z-score at 20 µM | P14735;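 active = z-score of -3 or lower, meaning strong loss of probe binding signal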;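 note: His-tagged human IDE residues 42-1019 made in E. coli with 30 nM FL-6b probe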
Target sequence (P14735 42-1019 limits assumed): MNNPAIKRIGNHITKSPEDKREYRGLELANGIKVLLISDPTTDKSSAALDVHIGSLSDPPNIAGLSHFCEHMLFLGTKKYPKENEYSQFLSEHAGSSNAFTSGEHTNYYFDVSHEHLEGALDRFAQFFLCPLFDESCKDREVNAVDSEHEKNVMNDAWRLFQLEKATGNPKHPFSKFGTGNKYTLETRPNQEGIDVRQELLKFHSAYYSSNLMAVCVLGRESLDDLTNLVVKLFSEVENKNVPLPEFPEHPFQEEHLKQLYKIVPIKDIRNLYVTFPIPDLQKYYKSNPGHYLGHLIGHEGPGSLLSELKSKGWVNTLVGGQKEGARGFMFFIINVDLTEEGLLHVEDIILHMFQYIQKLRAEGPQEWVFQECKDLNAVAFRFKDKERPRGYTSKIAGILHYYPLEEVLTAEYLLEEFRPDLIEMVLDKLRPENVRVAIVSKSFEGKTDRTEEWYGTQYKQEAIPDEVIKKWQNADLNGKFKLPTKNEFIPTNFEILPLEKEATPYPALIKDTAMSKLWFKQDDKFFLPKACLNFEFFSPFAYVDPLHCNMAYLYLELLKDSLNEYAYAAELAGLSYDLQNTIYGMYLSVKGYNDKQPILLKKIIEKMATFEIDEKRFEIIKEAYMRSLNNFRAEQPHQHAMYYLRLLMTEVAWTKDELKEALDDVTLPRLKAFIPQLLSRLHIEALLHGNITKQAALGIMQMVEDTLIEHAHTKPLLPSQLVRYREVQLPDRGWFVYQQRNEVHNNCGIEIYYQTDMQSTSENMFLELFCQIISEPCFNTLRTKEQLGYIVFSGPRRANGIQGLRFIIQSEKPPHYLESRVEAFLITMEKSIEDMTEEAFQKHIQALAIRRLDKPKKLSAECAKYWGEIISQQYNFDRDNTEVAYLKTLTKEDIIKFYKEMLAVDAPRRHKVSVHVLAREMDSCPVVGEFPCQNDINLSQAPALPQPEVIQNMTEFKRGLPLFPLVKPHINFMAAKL
Of the large screens only hits and unclear results are named; the others gave an inactive call; ! = not confirmed by another sample. Shown is part of a subset that was picked to be rich in hits.

COCC(=O)N(C[C@@H]1[C@@H](c2ccccc2)[C@@H](CO)N1C(=O)NC(C)C)C(C)C	none
CC(=O)N1CCCCN2[C@H](C1)[C@@H](c1ccc(Br)cc1)[C@@H]2CO	none
CCS(=O)(=O)N1CCCCN2[C@@H](CO)[C@@H](c3ccc(C#Cc4ccccc4OC)cc3)[C@@H]2C1	IDE exosite inh -19.7
CC(C)NC(=O)N1CCCCN2[C@H](CO)[C@H](c3ccc(C#Cc4ccccc4)cc3)[C@H]2C1	IDE exosite inh -5.02
COc1cccc(C#Cc2ccc([C@@H]3[C@H](CO)N4C(=O)CN(C(=O)c5ccccc5)C[C@@H]34)cc2)c1	none
CN(C)C(=O)c1cccc(-c2ccccc2[C@H]2[C@@H](CO)N(C(=O)C3CCCCC3)[C@H]2C#N)c1	none
O=C(C1CCC1)N1CC(=O)N2[C@H](CO)[C@@H](c3ccc(-c4ccccc4F)cc3)[C@H]2C1	none
Cc1ccccc1-c1ccc([C@@H]2[C@@H](CO)N3C(=O)CN(C(=O)c4ccncc4)C[C@H]23)cc1	none
COc1ccccc1NC(=O)N1CCCCN2[C@H](C1)[C@@H](c1ccc(-c3cccc(C)c3)cc1)[C@@H]2CO	none
O=C(c1cnccn1)N1CC(=O)N2[C@H](CO)[C@@H](c3ccc(/C=C/c4ccccc4)cc3)[C@H]2C1	IDE exosite inh -6.5
O=C(C1CC1)N1CC(=O)N2[C@H](CO)[C@@H](c3ccc(-c4ccccc4F)cc3)[C@H]2C1	none
O=C(Nc1ccc(C(F)(F)F)cc1)N1[C@@H]2CNC[C@H]1C2c1ccc(-c2ccccc2F)cc1 (some centres not stated)	none
C[C@@H](NC(=O)C[C@@H]1CC[C@@H]2[C@H](COC[C@H](O)CN2C(=O)Nc2cccc(Cl)c2)O1)c1ccccc1	none
N#C[C@@H]1[C@H](c2ccc(C#CCC3CCCC3)cc2)[C@@H](CO)N1C(=O)c1ccccn1	none
CC(=O)N1CC(=O)N2[C@H](C1)[C@H](c1ccc(C#Cc3cccnc3)cc1)[C@@H]2CO	none
COc1cccc(-c2ccc(C3[C@H]4CNC[C@@H]3N4C(=O)Nc3ccccc3Cl)cc2)c1 (some centres not stated)	none
N#C[C@H]1[C@H](c2ccccc2C2=CCCCC2)[C@H](CO)N1C(=O)CN1CCOCC1	none
CCCC#Cc1ccc([C@@H]2[C@@H](CO)N3C(=O)CN(C(=O)c4cccc(F)c4)C[C@@H]23)cc1	none
CCCC#Cc1ccc([C@@H]2[C@H]3CN(S(=O)(=O)CC)CCCCN3[C@H]2CO)cc1	none
CCC(=O)N1CC(=O)N2[C@H](CO)[C@H](c3ccc(C#Cc4cccc(F)c4)cc3)[C@H]2C1	IDE exosite inh -4
Cc1cccc(-c2ccc([C@H]3[C@H](CO)N4CCCCN(C(=O)c5cccnc5)C[C@@H]34)cc2)c1	none
N#Cc1cccc(-c2ccc(C3[C@@H]4CN(C(=O)c5ccccn5)C[C@H]3N4)cc2)c1 (some centres not stated)	none
CCCNC(=O)N1[C@H](CO)[C@H](c2ccccc2-c2ccccc2)[C@@H]1C#N	none
O=C(CC1CC1)N1CC(=O)N2[C@H](CO)[C@H](c3ccc(C#Cc4cccc(F)c4)cc3)[C@H]2C1	IDE exosite inh -3.9
N#C[C@@H]1[C@@H](c2ccc(C#Cc3ccccc3F)cc2)[C@H](CO)N1C(=O)c1cccnc1	none
Cc1ccccc1-c1ccc([C@H]2[C@@H](CO)N3C(=O)CN(C(=O)c4cccnc4)C[C@H]23)cc1	IDE exosite inh -17
COc1ccc(-c2ccc([C@H]3[C@H](CO)N4CCCCN(C(=O)c5ccc(F)cc5)C[C@@H]34)cc2)cc1	none
N#C[C@H]1[C@H](c2ccc(C#Cc3ccccc3F)cc2)[C@@H](CO)N1C(=O)c1cccnc1	IDE exosite inh -5.5
Cn1cnc(S(=O)(=O)N2CCCCN3[C@H](C2)[C@@H](c2ccc(-c4ccccc4F)cc2)[C@@H]3CO)c1	none
CN(C)CC#Cc1ccc([C@@H]2[C@@H](CO)N3CCCCN(C(=O)C4CCC4)C[C@@H]23)cc1	none
CCCNC(=O)N1CC(=O)N2[C@H](C1)[C@H](c1ccc(-c3ccc(C)cc3)cc1)[C@@H]2CO	IDE exosite inh -3.6
CN(C)C(=O)c1cccc(-c2ccc([C@@H]3[C@@H](CO)N4C(=O)CN(C(=O)C5CCCCC5)C[C@@H]34)cc2)c1	none
CCN(C[C@H]1[C@H](c2ccccc2)[C@@H](CO)N1C(C)=O)C(=O)c1ccccn1	none
CO[C@@H]1CN(C)C(=O)c2cc(NC(=O)CC(F)(F)F)ccc2OC[C@H](C)N(CC2CC2)C[C@@H]1C	none
CN(C)CC#Cc1ccc([C@@H]2[C@@H](CO)N3C(=O)CN(C(=O)c4cccnc4)C[C@@H]23)cc1	none
O=C1CN(S(=O)(=O)Cc2ccccc2)C[C@@H]2[C@H](c3ccc(C#CCC4CCCC4)cc3)[C@@H](CO)N12	none
CC(C)NC(=O)N1[C@H](C#N)[C@@H](c2ccc(C#CC3CC3)cc2)[C@@H]1CO	none
O=C(C1CCOCC1)N1C[C@@H]2N[C@H](C1)C2c1ccc(/C=C/c2ccccc2)cc1 (some centres not stated)	IDE exosite inh -7.6!
O=C(c1ccccc1)N1CC(=O)N2[C@@H](CO)[C@@H](c3ccc(C#CC4CC4)cc3)[C@@H]2C1	none
O=C(C[C@@H]1CC[C@H](NC(=O)C2CC2)[C@H](CO)O1)Nc1ccccc1	none
O=C(c1cccnc1)N1C[C@@H]2N[C@H](C1)C2c1ccc(-c2ccccc2)cc1 (some centres not stated)	none
O=C(c1ccc(F)cc1)N1CC(=O)N2[C@H](CO)[C@@H](c3ccc(/C=C/c4ccccc4)cc3)[C@H]2C1	none
O=C(c1ccccc1)N(CC1CCC1)C[C@@H]1N[C@H](CO)[C@@H]1c1ccccc1	none
Cc1ccc(CN2CC(=O)N3[C@H](CO)[C@@H](c4ccc(-c5ccccc5F)cc4)[C@@H]3C2)cc1	none
CCC(=O)N1CC(=O)N2[C@H](CO)[C@@H](c3ccc(C#Cc4cccc(F)c4)cc3)[C@@H]2C1	none
C[C@H](CO)N1C[C@H](C)[C@@H](CN(C)C(=O)Nc2cccc(Cl)c2Cl)OCc2ccccc2-c2ccccc2C1=O	none
Cc1ccc(-c2ccc([C@H]3[C@@H](CO)N4C(=O)CN(C(=O)NC(C)C)C[C@@H]34)cc2)cc1	none
O=C(c1ccccn1)N1C[C@H]2[C@@H](c3ccccc31)[C@@H](CO)N2C(=O)C1CCCCC1	none
CCC(=O)N1CCCCN2[C@H](CO)[C@@H](c3ccc(C#Cc4cccnc4)cc3)[C@H]2C1	none
CN(C)CCCNC(=O)C[C@H]1CC[C@H]2[C@@H](COC[C@@H](O)CN2CC2CC2)O1	none
CCCC#Cc1ccc([C@H]2[C@@H](CO)N3C(=O)CN(C(=O)Nc4ccccc4)C[C@H]23)cc1	none
Cc1cccc(-c2ccc([C@@H]3[C@@H](CO)N4C(=O)CN(C(=O)Cc5ccccn5)C[C@@H]34)cc2)c1	IDE exosite inh -11.8
C[C@@H](NC(=O)C[C@H]1CC[C@@H]2[C@@H](COc3ccc(NC(=O)C4CCOCC4)cc3C(=O)N2C)O1)c1ccccc1	none
COc1ccc2c3c(n(C)c2c1)[C@@H](CO)N(Cc1cc(F)ccc1F)CC31CN(C(=O)C2CC2)C1	none
O=C(Nc1cccc(F)c1)N1CCCCN2[C@H](CO)[C@@H](c3ccc(C#Cc4ccccc4)cc3)[C@H]2C1	none
COCC(=O)N1[C@@H](C#N)[C@@H](c2ccccc2C2=CCCC2)[C@@H]1CO	none
COc1ccc2c3c(n(C)c2c1)[C@H](CO)N(Cc1cccc(Cl)c1)CC31CCN(C(=O)C2CC2)CC1	none
Cc1ccccc1-c1ccc([C@H]2[C@@H](CO)N3C(=O)CN(C(=O)Nc4ccc(F)cc4)C[C@H]23)cc1	IDE exosite inh -21
CCC(=O)N1CCCCN2[C@H](C1)[C@@H](c1ccc(C#Cc3ccccc3)cc1)[C@@H]2CO	none
CCCC#Cc1ccc([C@H]2[C@@H](CO)N3CCCCN(C(=O)NC4CCCC4)C[C@H]23)cc1	IDE exosite inh -3.2

Screening data deposited in PubChem BioAssay by Broad Institute.
